Measured values published in PubChem BioAssay (NCI).
The panel holds about 83,000 compounds, 20% with a hit somewhere; the sample as a whole holds those more often.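 The endpoint reported here, percent growth, reads 100 for growth as untreated, 0 for no net growth and -100 for all cells dead.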 Activity calls are given as the source filed them. The calls were made as follows: active = growth percent below 10; inactive = the rest.

Columns and labels:
Assay in all cases: NCI-60 one-dose screen, 48 h (100 = growth as untreated, 0 = no growth, -100 = all killed)
Conditions in all cases: 10 µM unless noted
SR leukemia = tested on: SR leukemia
RPMI-8226 leukemia = tested on: RPMI-8226 leukemia
OVCAR-8 ovarian = tested on: OVCAR-8 ovarian
OVCAR-5 ovarian = tested on: OVCAR-5 ovarian
OVCAR-4 ovarian = tested on: OVCAR-4 ovarian
SK-OV-3 ovarian = tested on: SK-OV-3 ovarian
IGROV1 ovarian = tested on: IGROV1 ovarian
OVCAR-3 ovarian = tested on: OVCAR-3 ovarian
HS 578T breast = tested on: HS 578T breast
NCI/ADR-RES ovarian = tested on: NCI/ADR-RES ovarian

Measured: growth

O=C(NN1C(=O)CSC1c1cccc([N+](=O)[O-])c1)c1ccc(NC(=O)c2ccccn2)cc1 (stereo not given)
inactive: SR leukemia 20.5% | RPMI-8226 leukemia 103% | OVCAR-8 ovarian 99.5% | OVCAR-5 ovarian 92.6% | OVCAR-4 ovarian 110% | SK-OV-3 ovarian 104% | IGROV1 ovarian 90% | OVCAR-3 ovarian 103% | HS 578T breast 103% | NCI/ADR-RES ovarian 90.8%

COc1cc(/C=N/NC(=O)c2ccc(-n3cc(-c4ccccc4)nn3)cc2)cc(OC)c1OC
inactive: SR leukemia 55.4% | RPMI-8226 leukemia 24% | OVCAR-8 ovarian 49% | OVCAR-5 ovarian 105% | OVCAR-4 ovarian 45.8% | SK-OV-3 ovarian 73.7% | IGROV1 ovarian 57% | OVCAR-3 ovarian 93% | HS 578T breast 53.1% | NCI/ADR-RES ovarian 80.8%

Cc1c(O)cc(-c2cnc(N/N=C/c3ccccc3)s2)c(O)c1C
inactive: SR leukemia 95.3% | RPMI-8226 leukemia 51.5% | OVCAR-8 ovarian 84.4% | OVCAR-5 ovarian 110% | OVCAR-4 ovarian 63.5% | SK-OV-3 ovarian 102% | IGROV1 ovarian 83.8% | OVCAR-3 ovarian 95.5% | HS 578T breast 91.2% | NCI/ADR-RES ovarian 93.6%

COc1ccc(-c2cc(-c3cccnc3)nc3sc4c(N)c(C(C)=O)c(-c5ccccc5)nc4c23)cc1OC
inactive: SR leukemia 75.4% | RPMI-8226 leukemia 53.7% | OVCAR-8 ovarian 84.9% | OVCAR-5 ovarian 89.5% | OVCAR-4 ovarian 90.7% | SK-OV-3 ovarian 110% | IGROV1 ovarian 98.5% | OVCAR-3 ovarian 82.4% | HS 578T breast 45.6% | NCI/ADR-RES ovarian 79%

ClCCn1cnc2c(SCc3ccccc3)ncnc21
inactive: SR leukemia 43.6% | RPMI-8226 leukemia 50.9% | OVCAR-8 ovarian 41.8% | OVCAR-5 ovarian 101% | OVCAR-4 ovarian 81.8% | SK-OV-3 ovarian 62.5% | IGROV1 ovarian 133% | OVCAR-3 ovarian 73.4% | HS 578T breast 62.8% | NCI/ADR-RES ovarian 57.1%

COc1cc(-c2ccc[nH]2)[nH]c1/C=C1\N=C(C)C(CC(=O)OCC(C)(C)C)=C1C
active: SR leukemia -54.2% | RPMI-8226 leukemia -49.6% | OVCAR-8 ovarian -60.8% | OVCAR-5 ovarian -55.1% | OVCAR-4 ovarian -91.5% | SK-OV-3 ovarian -57.3% | IGROV1 ovarian -43.4% | OVCAR-3 ovarian -98% | HS 578T breast -24.8% | NCI/ADR-RES ovarian -65.8%

C[C@H]1[C@H](C)CC[C@]2(C(=O)NCCNCCN)CC[C@]3(C)C(=CC[C@@H]4[C@@]5(C)CCC(=O)C(C)(C)[C@@H]5CC[C@]43C)[C@H]12
inactive: OVCAR-8 ovarian 33.6% | OVCAR-5 ovarian 94.1% | OVCAR-4 ovarian 77.4% | SK-OV-3 ovarian 87.4% | IGROV1 ovarian 52.7% | HS 578T breast 72.5% | NCI/ADR-RES ovarian 88.2%
active: SR leukemia -38.7% | RPMI-8226 leukemia -16.3% | OVCAR-3 ovarian 9.12%

Brc1ccc(Nc2nc(Nc3cnc4ccccc4c3)c3[nH]cnc3n2)cc1
inactive: SR leukemia 63.9% | RPMI-8226 leukemia 64.2% | OVCAR-8 ovarian 83.9% | OVCAR-5 ovarian 101% | OVCAR-4 ovarian 73.7% | SK-OV-3 ovarian 68.2% | IGROV1 ovarian 74.7% | OVCAR-3 ovarian 60.2% | HS 578T breast 60.9% | NCI/ADR-RES ovarian 92.4%

Nc1ncccc1O
inactive: SR leukemia 65.5% | RPMI-8226 leukemia 87% | OVCAR-8 ovarian 81% | OVCAR-5 ovarian 98.7% | OVCAR-4 ovarian 98.4% | SK-OV-3 ovarian 107% | IGROV1 ovarian 67.2% | OVCAR-3 ovarian 131% | HS 578T breast 109% | NCI/ADR-RES ovarian 77%

COc1ccc(Oc2ccc(/C=C/C(=O)c3cc4ccccc4oc3=O)cc2)cc1
inactive: SR leukemia 80.9% | RPMI-8226 leukemia 59.6% | OVCAR-8 ovarian 93.5% | OVCAR-5 ovarian 112% | OVCAR-4 ovarian 80.7% | SK-OV-3 ovarian 92.4% | IGROV1 ovarian 70.1% | OVCAR-3 ovarian 107% | HS 578T breast 101% | NCI/ADR-RES ovarian 85.6%

CCn1cc(C(=O)N/N=C/c2ccccc2)c(=O)c2cc(F)c(N3CCNC(C)C3)c(F)c21 (stereo not given)
active: SR leukemia -14.6% | RPMI-8226 leukemia -42.4% | OVCAR-3 ovarian -75%
inactive: OVCAR-8 ovarian 28.4% | OVCAR-5 ovarian 67% | OVCAR-4 ovarian 70.7% | SK-OV-3 ovarian 104% | IGROV1 ovarian 58% | HS 578T breast 69.7% | NCI/ADR-RES ovarian 56%

COc1ccc(-c2cc(-c3cn(-c4cccc(Cl)c4)nc3-c3ccc(OC)cc3)on2)cc1
inactive: SR leukemia 68.4% | RPMI-8226 leukemia 88.3% | OVCAR-8 ovarian 93.7% | OVCAR-5 ovarian 111% | OVCAR-4 ovarian 106% | SK-OV-3 ovarian 98% | IGROV1 ovarian 97.5% | OVCAR-3 ovarian 103% | HS 578T breast 96.3% | NCI/ADR-RES ovarian 100%

O=C(O)c1cn(C2CC2)c2cc(N3CCN(C(=O)N4CCOCC4)CC3)c(F)cc2c1=O
inactive: SR leukemia 116% | RPMI-8226 leukemia 108% | OVCAR-8 ovarian 104% | OVCAR-5 ovarian 104% | OVCAR-4 ovarian 106% | SK-OV-3 ovarian 100% | IGROV1 ovarian 94% | OVCAR-3 ovarian 109% | HS 578T breast 119% | NCI/ADR-RES ovarian 105%

Nc1c(C(=O)Nc2cccc3ncccc23)sc2nc3c(cc12)CN(Cc1ccccc1)CC3
inactive: SR leukemia 33.9% | RPMI-8226 leukemia 58.4% | OVCAR-8 ovarian 83% | OVCAR-5 ovarian 88.8% | OVCAR-4 ovarian 71.5% | SK-OV-3 ovarian 78.4% | IGROV1 ovarian 72.6% | OVCAR-3 ovarian 80.1% | HS 578T breast 76.9% | NCI/ADR-RES ovarian 87.9%

CCCCCc1ccc(S(=O)(=O)Nc2ccc3nc(N)oc3c2)cc1
inactive: SR leukemia 31.1% | RPMI-8226 leukemia 38.4% | OVCAR-8 ovarian 53.8% | OVCAR-5 ovarian 99.5% | OVCAR-4 ovarian 27.3% | SK-OV-3 ovarian 81.8% | IGROV1 ovarian 68.4% | OVCAR-3 ovarian 64.5% | HS 578T breast 73.9% | NCI/ADR-RES ovarian 53%

Cc1oc(-c2ccc(Cl)cc2)nc1C1=NN(C(=O)c2ccncc2)C(c2ccccc2)C1 (stereo not given)
inactive: SR leukemia 101% | RPMI-8226 leukemia 80.3% | OVCAR-8 ovarian 95.4% | OVCAR-5 ovarian 105% | OVCAR-4 ovarian 85.4% | SK-OV-3 ovarian 91.9% | IGROV1 ovarian 71.3% | OVCAR-3 ovarian 92.4% | HS 578T breast 87.4% | NCI/ADR-RES ovarian 94%

CCOC(=O)CC1CSC(N/N=C/c2ccc(F)c(Br)c2)=N1 (stereo not given)
inactive: SR leukemia 87.7% | RPMI-8226 leukemia 104% | OVCAR-8 ovarian 114% | OVCAR-5 ovarian 95.1% | OVCAR-4 ovarian 89.1% | SK-OV-3 ovarian 95.3% | IGROV1 ovarian 117% | OVCAR-3 ovarian 99.3% | HS 578T breast 112% | NCI/ADR-RES ovarian 103%

Ic1ccc(Nc2nc3nonc3nc2Nc2ccc(I)cc2)cc1
inactive: OVCAR-5 ovarian 34% | OVCAR-4 ovarian 19.3% | IGROV1 ovarian 28.5% | HS 578T breast 19.2%
active: SR leukemia -12.6% | RPMI-8226 leukemia -36.6% | OVCAR-8 ovarian 6.55% | SK-OV-3 ovarian -19.9% | OVCAR-3 ovarian 9.01% | NCI/ADR-RES ovarian 3.09%

O=[N+]([O-])c1ccccc1Nc1ccc2ccccc2c1
inactive: SR leukemia 88.1% | RPMI-8226 leukemia 82.7% | OVCAR-8 ovarian 88.6% | OVCAR-5 ovarian 113% | OVCAR-4 ovarian 88% | SK-OV-3 ovarian 84.7% | IGROV1 ovarian 87% | OVCAR-3 ovarian 96.3% | HS 578T breast 72.5% | NCI/ADR-RES ovarian 105%

CC(=O)c1ccc(-n2cc(CN3CCN(c4cc5c(cc4F)c(=O)c(C(=O)O)cn5C4CC4)CC3)nn2)cc1
inactive: SR leukemia 99.6% | RPMI-8226 leukemia 47.9% | OVCAR-8 ovarian 95.1% | OVCAR-5 ovarian 103% | OVCAR-4 ovarian 102% | SK-OV-3 ovarian 84.9% | IGROV1 ovarian 75.3% | OVCAR-3 ovarian 90.4% | HS 578T breast 80.6% | NCI/ADR-RES ovarian 87.9%

O=c1oc2c(cnc3ccccc32)cc1-c1cccc(Cl)c1
inactive: SR leukemia 93% | RPMI-8226 leukemia 101% | OVCAR-8 ovarian 109% | OVCAR-5 ovarian 94% | OVCAR-4 ovarian 102% | SK-OV-3 ovarian 105% | IGROV1 ovarian 106% | OVCAR-3 ovarian 112% | HS 578T breast 105% | NCI/ADR-RES ovarian 103%

CC1(C)CC[C@]23CC[C@]4(C)[C@H](CC[C@@H]5[C@@]6(C)C/C(=C/O)C(=O)C(C)(C)[C@@H]6CC[C@]54C)[C@H]2[C@H]1OC3
inactive: SR leukemia 95.1% | RPMI-8226 leukemia 100% | OVCAR-8 ovarian 104% | OVCAR-5 ovarian 107% | OVCAR-4 ovarian 111% | SK-OV-3 ovarian 110% | IGROV1 ovarian 106% | OVCAR-3 ovarian 121% | HS 578T breast 111% | NCI/ADR-RES ovarian 104%

CN(C)C1CN(C(=O)c2cc(-c3ccc4ncnc(N5CCc6cc(F)c(Cl)cc65)c4c3)cnc2N)C1
inactive: SR leukemia 13.3% | OVCAR-8 ovarian 16% | OVCAR-5 ovarian 28.1% | SK-OV-3 ovarian 23.1% | NCI/ADR-RES ovarian 21.1%
active: RPMI-8226 leukemia -10.8% | OVCAR-4 ovarian 5.94% | IGROV1 ovarian -33.6% | OVCAR-3 ovarian -16.5% | HS 578T breast -24.1%

O=S(=O)(Nc1cc(F)cc(F)c1)c1ccc(-c2cnc(C3CC3)o2)cc1
active: OVCAR-3 ovarian 2.74%
inactive: SR leukemia 16.2% | RPMI-8226 leukemia 26.5% | OVCAR-8 ovarian 49.6% | OVCAR-5 ovarian 71% | OVCAR-4 ovarian 67.8% | SK-OV-3 ovarian 60.2% | IGROV1 ovarian 34.3% | HS 578T breast 14.4% | NCI/ADR-RES ovarian 26.4%

O=C(O)CC(C(=O)O)/C(=C\c1ccccc1)c1ccccc1 (stereo not given)
inactive: SR leukemia 105% | RPMI-8226 leukemia 102% | OVCAR-8 ovarian 100% | OVCAR-5 ovarian 104% | OVCAR-4 ovarian 107% | SK-OV-3 ovarian 97.4% | IGROV1 ovarian 120% | OVCAR-3 ovarian 113% | HS 578T breast 105% | NCI/ADR-RES ovarian 110%

COC(=O)c1nc(-c2ccccc2)oc1S(=O)(=O)N1CCCC(C)C1 (stereo not given)
inactive: RPMI-8226 leukemia 51% | OVCAR-8 ovarian 81.9% | OVCAR-5 ovarian 87.4% | OVCAR-4 ovarian 83.2% | SK-OV-3 ovarian 110% | IGROV1 ovarian 64% | OVCAR-3 ovarian 48.9% | HS 578T breast 104% | NCI/ADR-RES ovarian 100%
active: SR leukemia 0.921%
